These results are taken from PubChem BioAssay (NCATS).

Inconclusive results are not listed. Entries that show only a call come without a potency. Active and inactive are the calls of the source. Calls follow the shape of the dose curve; as a rule, active = well fitted cell-killing curve with a large enough effect; inconclusive = small, poorly fitted or top-dose-only effect; inactive = no such curve, though single readings can be large or run the other way.

This experiment in a line: qHTS of pediatric cancer cell lines to identify multiple opportunities for drug repurposing: Primary screen for Rh30 cells (AID 1347107). Also: nearly all actives have a fitted effect of over 75% in size. The conditions noted are these: Rh30 rhabdomyosarcoma viability, CellTiter-Glo luminescence, 48 h; series mostly up to 46 µM. An excerpt:
Drug repurposing or repositioning has been offered as a strategy for drug development in oncology programs. This approach has special potential for childhood cancers and other rare or orphan diseases, where the expected return on new drug development has been a disincentive to pharmaceuticals.
In this project we exploit the poly-pharmacology of drugs to discover new indications via phenotypic screening of a panel of 19 well-characterized cell lines derived from solid tumors seen in children and adolescents. The goal is to identify approved drugs with previously unrecognized anticancer properties that has the potential to reveal new mechanisms and biological processes involved in carcinogenesis or drug resistance. We employed a titration-based paradigm (quantitative high-throughput screening or qHTS), where all compounds were tested at multiple concentrations for their effect on cell viability. Concentration-response curves (CRCs) were derived directly from the primary screen, and both potency and efficacy values were used to identify compounds with robust bioactivity profiles. We screened the NIH Chemical Genomics Center (NCGC) Pharmaceutical Collection (NPC) and Mechanism Interrogation Plate (MIPE) small molecule collections of approved and investigational compounds against these cell lines; and measured metabolically active cells after 48 hours of compound treatment as a proxy for cell viability.
Assay Submitter: Nathalia J. Martinez, National Center for Advancing Translational Sciences, National Institutes of Health, Rockville, MD, USA; email: natalia.martinez@nih.gov
[1] Shen, M et al. Quantitative high-throughput phenotypic screening of pediatric cancer cell lines identifies multiple opportunities for drug repurposing. Oncotarget 2017 Dec 19;9(4):4758-4772. PMID 29435139.
The cells were obtained from University of North Carolina (UNC), Pediatric Preclinical Testing Program (PPT), and Coriell Institute (CI).
qHTS cell viability assay:
Cells were assayed in growth media at a density of 500-1,000 cells/well. Five microliters of cells were dispensed into 1,536-well, white, solid-bottom, TC-treated plates (Greiner Bio One) using a multidrop dispenser and incubated at 37 degrees C, 5% CO2, under a humidified atmosphere for 5 hours. Twenty-three nanoliters of compounds and controls (neutral control DMSO or positive control bortezomib at final concentration of 2.3 µM) were subsequently transferred by Kalypsys pintool. For primary screens, the MIPE collection was tested at 11-point dilutions (final concentrations range from 0.78 nM to 46 µM) and the NPC collection at 8-point dilutions (final concentrations range from 0.59 nM to 46 µM). Compounds tested in follow-up screens were assayed at 11-point dilutions. Cells were incubated for 48 hours, followed by addition of 3 µL of CellTiter-Glo (Promega). After a 15 min incubation at room temperature, samples were analyzed for luminescence intensity using a ViewLux High-throughput CCD imager equipped with clear filters.
On the technique in general: qHTS replaces the single test concentration by a dilution series.
On to `CN1Cc2cc(C(=O)N3CCC(C4CCNCC4)CC3)ccc2NC(CC(=O)O)C1=O` (stereo not given), for which the Potency entry was “inactive”.

With `CN(C)C(=O)CNC(=O)Cc1ccccc1`, the Potency entry was “inactive”.

With `CCOC(=O)[C@H](CCc1ccccc1)N[C@@H](C)C(=O)N(CC(=O)O)C1Cc2ccccc2C1`, the Potency result is “inactive”.

In the case of `O=C1Nc2cc(Cl)ccc2Oc2ccccc21`, the Potency result was “inactive”.

`CN(C)[C@@H]1C(=O)C(C(N)=O)=C(O)[C@@]2(O)C(=O)C3=C(O)c4c(O)cccc4C[C@H]3C[C@@H]12`: the Potency entry was “inactive”.

With `C/C=C(/C(=C/C)c1ccc(OC(C)=O)cc1)c1ccc(OC(C)=O)cc1`, the Potency entry was “inactive”.

Take `Cc1nc([N+](=O)[O-])cn1-c1ccc([N+](=O)[O-])cc1`: the Potency entry is “inactive”.

On to `CCOc1ccccc1OCC1CNCCO1` (stereo not given), for which the Potency result is “inactive”.

Regarding `CC1CN(c2cc3c(cc2F)c(=O)c(C(=O)O)cn3-c2ccc(F)cc2F)CCN1` (stereo not given), the activity change, negative = cytotoxic was 5.93% [at 4.84 µM] (inactive).

As for `NC(=O)NS(=O)(=O)c1ccc(Cl)cc1`, the Potency entry is “inactive”.

For `O=C(COCCOCCOCC(=O)Nc1c(I)cc(I)c(C(=O)O)c1I)Nc1c(I)cc(I)c(C(=O)O)c1I`, the Potency entry was “inactive”.

As to `Cn1cc(S(C)=O)c(=O)c2ccc(F)cc21` (stereo not given), the Potency result was “inactive”.

Regarding `CCCCOC(=O)CCCCCCCCC(=O)OCCCC`, the Potency entry is “inactive”.

With `Nc1nc2ccccc2n1Cc1ccc(F)cc1`, the Potency result is “inactive”.

For the molecule `OCc1c[nH]c2ccccc12`, the Potency result is “inactive”.

With `Cc1ncc(CO)c(CO)c1O`, the Potency result is “inactive”.

On to `O=C1Cc2cc(Cl)ccc2N1`, for which the Potency entry was “inactive”.

As to `CC(C)C(=O)Nc1cccc(C2CN3CCSC3=N2)c1` (stereo not given), the Potency entry was “inactive”.

As to `C/C(=C1\CCOC(=O)S1)N(C=O)Cc1cnc(C)nc1N`, the Potency entry was “inactive”.

Regarding `COC(=O)C1=C(C)NC(C)=C(C(=O)OCCc2ccc(N3CCN(C(c4ccccc4)c4ccccc4)CC3)cc2)C1c1cccc([N+](=O)[O-])c1` (stereo not given), the Potency entry is “inactive”.

Take `O=C(O)c1ccccc1S`: the Potency result was “inactive”.

Turning to `O=C(O)C1CCC1`, the Potency result was “inactive”.

As to `Cc1ccc2ccc(Cl)cc2n1`, the Potency entry is “inactive”.

With `CC(C)C(C)(C)C(C)(C)C(C)(C)S`, the Potency entry is “inactive”.

On to `CC(NN)c1ccccc1` (stereo not given), for which the Potency entry is “inactive”.

With `O=C(O)c1[nH]n(-c2ccc(S(=O)(=O)O)cc2)c(=O)c1N=Nc1ccc(S(=O)(=O)O)cc1`, the Potency result was “inactive”.

In the case of `O=C(CS(=O)Cc1ccco1)NC/C=C\COc1cc(CN2CCCCC2)ccn1` (stereo not given), the Potency result is “inactive”.

On to `CC(=O)Nc1ccn(C2COC(COC(=O)c3ccccc3)O2)c(=O)n1` (stereo not given), for which the Potency result was “inactive”.

Consider `Brc1ccccc1-c1ccccc1`, for which the Potency result was “inactive”.

Regarding `C[N+]1(CC2COC(c3ccccc3)(c3ccccc3)O2)CCCCC1` (stereo not given), the Potency entry is “inactive”.

On to `CC(Oc1c(Cl)cccc1Cl)C1=NCCN1` (stereo not given), for which the Potency result was “inactive”.

With `NS(=O)(=O)c1cc2c(cc1Cl)CN(C1CCCCC1)C2=O`, the Potency result is “inactive”.

Turning to `O=P(O)(O)OCC(O)CO` (stereo not given), the Potency entry is “inactive”.

Take `Nc1ncnc2c1ncn2Cc1c(F)cccc1Cl`: the Potency entry was “inactive”.

With `CCCCC(CC)CNC(=O)CC(C)OC(=O)CCC(=O)O` (stereo not given), the Potency result is “inactive”.

For `COc1cc2nc(Cl)nc(N)c2cc1OC`, the Potency entry is “inactive”.

Turning to `Cc1ccc(/C=N/n2c(-c3ccccc3)csc2=S)cc1`, the Potency entry was “inactive”.

Take `N#Cc1cc(NC(=O)C(=O)O)c(Cl)c(NC(=O)C(=O)O)c1`: the Potency entry was “inactive”.

As for `CC[N+](CC)(CC)CCOC(=O)C(C1CCCC1)C1CCCC1`, the Potency entry was “inactive”.

In the case of `CC(=O)Nc1ccc(S(=O)(=O)Nc2cc(C)on2)cc1`, the Potency entry is “inactive”.
